Sampled rows, rich in hits. Any-hit rate of the full collection: about 27%.
Cav3 T inh = inhibitors of human Cav3.2 T-type calcium channel. B-score at 10 µM. AID 449739. O95180. Cav3.2-expressing cells, Fluo-4 calcium fluorescence FDSS; active compounds read low. 100,000 tested, 4% active;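 active = single-dose well whose peak fluorescence ratio is a statistical outlier from its plate by either plate-standardised score or position-corrected B-score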
CYP2C19 inh = blocks human cytochrome P450 2C19. 96,000 tested, 21% active. AID 778. inhibition, % at 5 µM. CYP2C19 Supersomes, luciferin-H EGE luminescence, 30 min;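 active = CYP2C19 inhibition above a set limit at 5 µM in the primary screen, cut at about 50% in these data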;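 note: plate controls were negative control wells for no effect and 2.5 mM tranylcypromine positive control for full effect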
Target sequence (P33261 whole entry, looked up): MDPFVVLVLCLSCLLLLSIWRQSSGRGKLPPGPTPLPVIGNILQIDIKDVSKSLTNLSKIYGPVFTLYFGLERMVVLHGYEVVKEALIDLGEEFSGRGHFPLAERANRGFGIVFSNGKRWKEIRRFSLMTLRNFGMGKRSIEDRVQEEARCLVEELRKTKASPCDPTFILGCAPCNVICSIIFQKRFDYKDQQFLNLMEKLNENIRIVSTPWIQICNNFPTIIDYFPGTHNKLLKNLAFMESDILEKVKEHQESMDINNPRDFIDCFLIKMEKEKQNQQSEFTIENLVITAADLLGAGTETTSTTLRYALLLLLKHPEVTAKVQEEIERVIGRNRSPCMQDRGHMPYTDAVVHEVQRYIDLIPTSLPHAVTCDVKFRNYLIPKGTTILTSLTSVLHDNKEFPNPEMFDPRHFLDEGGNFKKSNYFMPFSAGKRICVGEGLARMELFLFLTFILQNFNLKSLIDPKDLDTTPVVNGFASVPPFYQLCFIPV
CYP2C9 inhib = human CYP2C9 inhibition; inhibition, % at 5 µM; CYP2C9 Supersomes, luciferin-H conversion, luminescence; 96,000 tested, 20% active;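 active = blocking of liver enzyme CYP2C9 beyond about 50% at 5 µM, limit read from the data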
CYP2C9 act = increases human cytochrome P450 2C9 activity; P11712; recombinant CYP2C9, luciferin-H conversion, luminescence; active compounds read high; factor 1 = untreated enzyme, 0 = blocked; activation factor at 5 µM; 96,000 tested, 1.4% active;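 active = activation factor of 2 or more for CYP2C9 at a 5 µM dose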;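 note: 0 = sulfaphenazole-blocked wells and 1 = vehicle-only wells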
CYP2C19 act = increases human CYP2C19 enzyme activity. 96,000 tested, under 10 active. recombinant CYP2C19, luciferin-H EGE luminescence; active compounds read high; 0 = fully inhibited enzyme, 1 = untreated enzyme. activation factor at 5 µM. P33261. AID 1025;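 active = activation factor of at least 2 at 5 µM in the primary screen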;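 note: 0 = wells with 2.5 mM tranylcypromine and 1 = vehicle-only wells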
* marks the source's active call; other numbers are inactive results; · = no result given.

SMILES	Cav3 T inh	CYP2C19 inh	CYP2C9 inhib	CYP2C9 act	CYP2C19 act
NC(=O)C(c1ccc(Cl)cc1Cl)c1ncc(C(F)(F)F)cc1Cl (centres undefined)	-1.1	88*	18	0.8	0.1
Cc1cc(C)cc(NC(=O)CSc2nnc(-c3ccccc3)n2N)c1	0.31	7	-3	1	0.9
CS(=O)(=O)N(CC(=O)NC1CCCCC1)c1cccc(Cl)c1	0.45	30	19	0.8	0.7
Cc1cccnc1NC(=O)CCCN1C(=O)c2ccccc2C1=O	0.78	7	-110	2.1*	0.9
CS(=O)(=O)N(CC(=O)N1CCCC1)c1ccc2c(c1)OCCO2	0.014	23	25	0.7	0.8
CCO[C@@H]1OC(C(=O)NC2CC2)=C[C@H](c2c[nH]c3ccccc23)[C@H]1CCCO	-0.23	·	·	·	·
COC(=O)c1ccc(C)c(N(CCO)CCO)c1	0.041	26	1	1	0.7
O=C(c1ccc(-c2cccc(C(F)(F)F)c2)o1)N1CCOCC1	1.1	23	1	1	0.8
COc1ccc([C@H]2/C=C\CN(C(=O)[C@H](Cc3ccccc3)NC(=O)OCC3c4ccccc4-c4ccccc43)CC(=O)N2Cc2ccc(F)cc2)cc1	-1.5	·	·	·	·
Cc1noc2nc(-c3cccs3)cc(-c3nnc4n3CCCCC4)c12	·	2	14	0.9	1
O=S(=O)(Nc1cccc2nsnc12)c1ccccc1	-0.31	71*	86*	0.1	0.3
O=C(CN1C(=O)c2ccccc2S1(=O)=O)NCc1ccccc1Cl	0.61	59*	11	0.9	0.4
Cc1ccc(C(=O)Nn2c(N)c(S(=O)(=O)c3ccc(C)cc3)c3nc4ccccc4nc32)cc1	-5.5*	-4	12	0.9	1
CC(C)NC(=O)NC(=O)CSc1nnc(COc2ccccc2F)n1C(C)C1CC2CCC1C2 (centres undefined)	-2.7	20	42	0.6	0.8
Cc1nn(-c2ccc(F)cc2)c2nc(N)c(C#N)c(-c3cccs3)c12	0.25	-12	8	0.9	1.1
COc1cc(CC(=O)OCC(=O)Nc2cc(S(=O)(=O)N3CCCC3)ccc2Cl)cc(OC)c1OC	1	-14	-48	1.5	1.1
Cc1c(NC(=O)c2ccc3c(c2)OCO3)cccc1-c1nc2ccccc2o1	-0.54	50	69*	0.3	0.5
COc1ccc(C(=O)NCCc2nnc(SCc3nc4ccccc4c(=O)[nH]3)n2C)cc1	0.33	-6	84*	0.2	1.1
CCOc1ccc2nc(SCC(=O)c3ccc(Cl)s3)sc2c1	-0.27	22	-77	1.8	0.8
Cc1cc(C)nc(NS(=O)(=O)c2ccc(NS(=O)(=O)c3ccccc3)cc2)n1	-0.6	11	26	0.7	0.9
O=C(CCn1c(=O)oc2ccccc21)N1CCN(c2ccccc2Cl)CC1	-4*	·	·	·	·
CCOc1cc(CNc2ccc(N(C)C)cc2)cc(Br)c1OCC(=O)NC(C)(C)C	-0.77	96*	96*	0	0
CCOc1ccc(-n2c(SCC(=O)Nc3ccc(OC)cc3)nc3c(c2=O)SCC3)cc1	·	35	42	0.6	0.7
CC1CCCCN1c1nnc(NC(=O)c2cc(-c3ccc(Br)cc3)on2)s1 (centres undefined)	-4.2	16	62*	0.4	0.8
Cc1cccc(-c2nnc(SCC#N)n2-c2ccccc2)c1	1.9	51*	36	0.6	0.5
SMILES	Cav3 T inh	CYP2C19 inh	CYP2C9 inhib	CYP2C9 act	CYP2C19 act
CCCNC(=O)c1c(N)n(-c2cc(OC)cc(OC)c2)c2nc3ccccc3nc12	-6.5*	31	70*	0.3	0.7
FC(F)(F)c1cc(-c2ccccc2)nc(N2CCCCCC2)n1	-0.22	-3	-4	1	1
N#Cc1ccccc1NC(=O)CSc1nnc(-c2ccccc2)n1-c1ccccc1	0.014	36	78*	0.2	0.6
COc1ccc(C(=S)N2CCN(C)CC2)cc1Br	0.72	51*	-247	3.5*	0.5
COc1ccc(C(=O)CC(c2ccccc2)C2CCCCC2=O)cc1 (centres undefined)	-2.2	20	73*	0.3	0.8
Cc1ccc(C(=O)Nc2cccc(C(F)(F)F)c2)cc1Nc1ncnc2nc[nH]c12	0.04	·	·	·	·
CCOc1ccccc1NC(=O)Cn1c(=O)n(CCC(=O)NC2CCCC2)c(=O)c2ccccc21	-0.055	40	74*	0.3	0.6
Cc1cc(NC(=O)CSc2nnc(Cc3ccccc3)o2)no1	1.4	-9	6	0.9	1.1
Cc1noc(/C=C/N(C)C)c1S(=O)(=O)N(C)CC(=O)NC1CCCCC1	·	39	62*	0.4	0.6
CSc1nnc(-c2cnccn2)n1CCCN1CCCC1=O	0.43	0	4	1	1
CCC(=O)Nc1cccc(C2=NOC3(C2)C[C@H](C(N)=O)N(C(=O)CC#N)C3)c1 (some centres undefined)	1.2	·	·	·	·
